# The supplement of paper PMC12632987
# In all, about 2,300 sequences were measured (“median log2 fold change of GCK-ALFA target abundance (FLAG IP / Myc IP barcode read proportion)”: median about 0.095, lowest 2% from about -0.47 on). Only a selection was taken, and the lowest values are over-represented in it overall.
# B1: LC3A_147_403 (protein)
# chain: YIVEADIDIITKNAKEEVLAAFEEIVEELKEKGYEVELEVEVEKLDEDTWYINVKIKVETETKEEAEEVADYIEDKIDEIEEKLKDKILASLISIEIIEE
# B2: LC3A_free_46_2366 (protein)
# chain: VKAEIDIDFLVETKEKAEELAKELEEEIKKIAEKYGVKVKIEVKIIKNPDGTYSLEIEIELEAENKETLQKAVNEIIDSIDKIAEKFNVSYIISVEIIDE
# B3: LC3A_28_934 (protein)
# chain: MTVEERIKKALEEAEKAAKAGEPVVITIKVTSKDTQEEIDKLIKTIKEIAEILKNVKGAAIIVDVDAGVPQERIDKIADTLEEIEKKYPNINAILALDED
# B4: LC3A_3_1490 (protein)
# chain: REELLERMRAVLEARGASPEQIAEVLEAAERLLELGYEETVETLIELFEANPDLDPLDIVTAVLITLEVAEEEDLSEEELVERAREIFENVREIEALDEN
# B5: LC3A_3_1491 (protein)
# chain: MEELLERMREVLEARGASEEQIEEVLEAVEELLELGYEETVEELIELFEANPDLDPEQIVTAVLITLEVAEEEDLSEEELVERARRIFEDVAEIEALDEE
# B6: LC3A_28_1022 (protein)
# chain: SALDEELEALRAEVEAALARGEDVLLEVTIKPTDSLEEVRRKMERVKEIALEASKRGKVDVLIDVEKGVSQEKIDIVMDAAEELEEEDPSVNVIIALEEE
# B7: LC3A_141_383 (protein)
# chain: MKKEFEMEATKETADEVFKFMEEVEKETLEMIKESGGKPVKMKVKITATNEKTGEVVEKEEEYIVTEENADLVADGIEIEVLSLLDRVGGKVKVKVTLES
# B8: LC3A_28_1063 (protein)
# chain: SKVEAEIKKALAEAKEAVAAGEEALVTITIDDSDSDEDVEKKLKTMEEIAELTKTLPRTTILVDIDSSRKEEISKKVSEVGDKLEKKYPNVTVIIALSEE
# B9: LC3A_147_431 (protein)
# chain: YITTVDIDVLTKDAEEEVIKAAKEIEEELKAKGYEVELEIEVEELENGEKYIHIKITVKTETEEEAKEAADYIVDKFEELEEKLKDKILGSIISVEIEEA
# B10: LC3A_147_511 (protein)
# chain: YEVEVDVDIITKDAEEEVIEEFKEIAEELKKKGYEVELEIEVEELENGITYIHVKITVKTETEEEAKEVANYILDKIDEIEEKLKDKILGSMISVEIIKK
# B11: LC3A_free_8_2456 (protein)
# chain: SSQKLVDTAVKLLEEMEKELTELAKKEGLSRLDILELELEIGSLIAEVISLVDKSPEEILETTKEGLEEIIELAKELGEEVAKLAEEKSKEIIEELEKLI
# B12: LC3A_28_1295 (protein)
# chain: SEIEKNLKEALAEAKKAKAEGKQVVITVKVPGDATQEEIELVIKGLEEIAKVLEDVPNQTIIIDVEAGVKQEHIDLLADRAEEIEKKYPNVTVIIALDED
# B13: LC3A_28_1058 (protein)
# chain: MSIEEQLEKALEEAKEAVKKGEEALVELKINKDSTEEDVEKVLETMKEIAELTKDLPSVSIVVDVDHENKEEVTKKVSELGDELEKKYPNVTVIIALSEE
# B14: LC3A_28_1049 (protein)
# chain: SPIEEELKRALEEAKEAVARGEEALIRLTIGKDATEEDVEKVLETMEEIAELTKSLPRVDIVVDVDSENKEEVTKKIAEKGEELEKKYPNVTVYIALSEE
# B15: LC3A_28_738 (protein)
# chain: SAIEKELEKAIKEAKEAAKAKEPKVITITVPGTANEEDIELVIKALEEIAEILKDVKDQAIIIDVDGKLDPELLKKLMDKAEEIEEKYPNVTVIIALDEE
# B16: LC3A_free_8_2444 (protein)
# chain: STQKLVDEVTELLDEMEERVEEKAKELGLSELDILDLSLLIGSLIAEIISAVDKSIEEIRKIVEEDMEEIIEEARELSEEIAEIVEETKERILELIDEAE
# B17: LC3A_28_1082 (protein)
# chain: SAVDAQIAAALAALRAAKAAGEEALLTLTLTEDATQEDVDRLIAGLEEIAELARDAARVTVVIDLDGKIPQEHIDRIADAAERIEERVPNVTVIIALDEE
# B18: LC3A_free_39_2223 (protein)
# chain: SEEEIEKLIKEVAKESGIDYEELKKKIEEIKEVGKLSNEQILEIVKAILEAVKAGADAKEILEEALKLTKELVAAGKSPEEIKEEILELIEDYRNLVPLD
# B19: LC3A_3_1370 (protein)
# chain: MEEEKAATLAELKAAGKSEETIAAVEKTLDALIEKGYEEAAKTFMELLKELKDLSDEILLAFAEDVLKAVEEEDLSEEELIKFIKEEATIARNEQEIIEL
# Molecular target: MAP1LC3A, Q9H492
# Assay: median log2 fold change of GCK-ALFA target abundance (FLAG IP / Myc IP barcode read proportion) (log2 ratio); each designed protein is fused to an ALFA-tag nanobody in HEK293 cells to bring the named protein to FLAG-tagged glucokinase (GCK); Myc marks an untargeted standard; higher = target protein stabilised (more abundant)
# Settings: target protein: 3xFLAG-MCP-GCK-ALFA reporter; HEK293 landing pad (RPLP)
# Summary of the method: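 The readout is target abundance, the per-binder median log2 ratio of FLAG to Myc barcode read proportions. It came from HEK293 landing-pad cells carrying a recombined ALFA-nanobody-fused binder library, induced with 2 μg mL^−1 doxycycline and transfected with a plasmid for a FLAG-tagged target and a Myc-tagged standard. After 48 h, lysates were immunoprecipitated with anti-FLAG and anti-Myc, and circular RNA barcodes were reverse transcribed, amplified and sequenced. Each barcode needed a proportion of at least 10^−7 in both replicates and each binder at least 3 barcodes per replicate, a pseudocount of 10^−6 was added, and the replicates were pooled.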
row,Binder,median log2 fold change
1,B1,-0.0503
2,B2,0.102
3,B3,0.252
4,B4,-0.342
5,B5,-0.577
6,B6,0.00506
7,B7,0.328
8,B8,0.0338
9,B9,0.117
10,B10,-0.745
11,B11,-0.163
12,B12,0.184
13,B13,-0.699
14,B14,0.00401
15,B15,0.167
16,B16,-0.324
17,B17,0.081
18,B18,-0.0674
19,B19,0.233
